Data on 119 compounds can be found in PubChem BioAssay AID454 (Sanford-Burnham Center for Chemical Genomics, 2006).

The structures appear in SMILES notation. About 25 (0.2%) of roughly 10,000 compounds were called active.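 The calls were made as follows: active = compound among top-ranked inhibitors of TNF-induced VCAM-1 adhesion protein staining, with the hit upheld by image or statistical review; inactive = the rest, including hits rejected on review.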 For the sample, actives were picked, then their nearest neighbours and some compounds at random.

The nature of the assay: suppression of endothelial VCAM-1 upregulation – cell-based, plate reader, pooled HUVEC, TNFa stimulus (AID 454). To be noted: HUVEC TNFa-induced VCAM-1 surface immunofluorescence; hits give high values,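 compound tested at 5 µM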.
In the case of `COc1cc(CC(=O)Nc2ncc(C)s2)cc(OC)c1OC`, the inhibition (in general, the relative decrease from the control value, in per cent) was “inactive”. The value for `CCOc1cc(C2Nc3ccccc3C(=O)N2c2ccccc2OC)ccc1O` (centres undefined) was “inactive”; that for `CCOCCn1c(CN2CCC(Cc3ccccc3)CC2)nc2c1c(=O)n(C)c(=O)n2C` was “inactive”; that for `CCOC(=O)c1cnc(-n2nc(C)cc2C)nc1N1CC(C)OC(C)C1` (centres undefined) was “inactive”. The value for `COC(=O)C1=C(C)N(c2ccc(C(=O)OC)cc2)C(=O)C1` was “inactive”; that for `Nc1nc(N2CCCCC2)nc(N(c2ccccc2)c2ccccc2)n1` was “inactive”; that for `CC(C)(C)C1=Nn2c(nnc2-c2n[nH]c3c2CCC3)SC1` was “inactive”. The value for `COc1ccc(C(=O)Cn2nnc(-c3cccs3)n2)cc1` was “inactive”; that for `CCC(=O)N(Cc1ccco1)c1nc(-c2cc(OC)ccc2OC)cs1` was “inactive”; that for `CC(=O)[C@H]1CC[C@H]2[C@@H]3CCC4=CC(=O)CC[C@]4(C)[C@H]3CC[C@]12C` was 96.7% (active). For the compound `S=C(NCC1CCCO1)n1nnc2ccccc21` (centres undefined), the inhibition was 104% (active). The value for `CN(C)/C=C(\C#N)c1nc2ccccc2[nH]1` was “inactive”; that for `Cn1c(C(=O)NCCN2CCN(c3ccccc3F)CC2)cc2c(=O)n(C)c3ccccc3c21` was “inactive”; that for `Cn1nc(-c2ccc(N3CCCCC3)c(NC(=O)c3ccco3)c2)c2ccccc2c1=O` was 83.4% (active). Under `O=C(CCSc1nccn1Cc1ccccc1)N1CCOCC1` stands “inactive”; under `C/C(=C\c1cc(C(=O)O)c(C)o1)CO`, “inactive”; under `O=C(Nc1sccc1C(=O)NCc1ccco1)c1cccnc1`, “inactive”. The value for `CCOC(=O)c1ccc(N=c2sc(C(=O)OC)cc(=O)n2Cc2ccco2)cc1` was 95.5% (active); that for `Cn1c(-c2ccccc2)cc(=O)c2ccccc21` was “inactive”. For `CCOC(=O)C(NC(=O)CC)(Nc1ccc(S(=O)(=O)Nc2onc(C)c2C)cc1)C(F)(F)F` (centres undefined), the inhibition entry was “inactive”. Under `CCN(CC)CCOC(=O)c1c(C)oc2ccc(O)cc12` stands “inactive”; under `COCCn1c(COc2ccc(Cl)cc2)nnc1SCC(N)=O`, “inactive”; under `Cc1nn(-c2ccc(F)cc2)c2c1cc(C#N)c1nc3ccccc3n12`, “inactive”.

With `CCOC(=O)c1[nH]c(C)c(C(=O)Nc2ccc(C)c(Cl)c2)c1C`, the inhibition result is “inactive”.

In the case of `O=C1c2ccccc2C(Nc2ccc(-c3nc4ccccc4[nH]3)cc2)N1Cc1ccco1` (centres undefined), the inhibition entry is “inactive”. Under `COc1ccc(-c2cc(C(=O)NCc3ccc(Cl)cc3)no2)cc1OC` stands “inactive”. The value for `O=C(Nc1nc2c(s1)CCc1ccccc1-2)c1cccs1` was “inactive”. The value for `CCOC(=O)c1nn(-c2sc(C(=O)OC)c(C)c2C(=O)OC)cc1O` was “inactive”; that for `CCOc1cc2[nH]c(=S)n(CC3CCCO3)c(=O)c2cc1OCC` (centres undefined) was “inactive”. `CCOC(=O)c1ccccc1NC1CC(=O)N(c2ccccc2C)C1=O` (centres undefined): the inhibition entry was “inactive”. The value for `COc1cc(OC)c2c(c1)OC(c1ccc(OC)c(OC)c1)C(O)C2=O` (centres undefined) was “inactive”. The value for `CCOC(=O)c1sc(NS(=O)(=O)c2ccc(NC(C)=O)cc2)nc1C` was “inactive”; that for `Cc1nnc(SCC(=O)NCc2ccccc2)s1` was “inactive”; that for `O=c1[nH]c2sc3c(c2c2nncn12)CCCC3` was “inactive”. The value for `S=c1[nH]nc(-c2ccco2)n1-c1cccc2ccccc12` was “inactive”; that for `Cc1ccc(-c2nc3cnccn3c2Nc2ccc3c(c2)OCO3)o1` was “inactive”; that for `C[C@]12CC[C@H]3[C@@H](CCC4=CC(=O)CC[C@@]43C)[C@@H]1CC[C@@H]2C(=O)CO` was “inactive”. On to `CC(=O)OCC(=O)[C@H]1CC[C@H]2[C@@H]3CCC4=CC(=O)CC[C@]4(C)[C@H]3CC[C@]12C`, for which the inhibition result is “inactive”. Under `CO[C@H]1C[C@@H]2CC[C@@H](C)[C@@](O)(O2)C(=O)C(=O)N2CCCC[C@H]2C(=O)O[C@H]([C@H](C)C[C@@H]2CC[C@@H](O)[C@H](OC)C2)CC(=O)[C@H](C)C=C(C)[C@@H](O)[C@@H](OC)C(=O)[C@H](C)C[C@H](C)C=CC=CC=C1C` stands 88.8% (active); under `CCC(=O)N[C@@H]1CC(C(C)(C)NC(=O)CC)CC=C1C` (some centres undefined), “inactive”; under `CCC(C(=O)NC(C)CCc1ccco1)n1nc(C)n2c(cc3occc32)c1=O` (centres undefined), “inactive”. Under `C1=CC2CC1CC2CN1CCN(c2ccccc2)CC1` (centres undefined) stands “inactive”; under `C=C(Cl)COc1ccc2c(C)cc(=O)oc2c1`, “inactive”; under `CCOC(=O)N1CCN(S(=O)(=O)c2cc(Cl)ccc2Cl)CC1`, “inactive”.

Consider `O=C(O)/C=C/c1ccc(O)c(O)c1`, for which the inhibition result is “inactive”. Turning to `COC(=O)CC1SCCNC1=O` (centres undefined), the inhibition result is “inactive”. Under `Cc1nnc(SC(=O)N2c3ccccc3Sc3ccccc32)s1` stands 92.2% (active); under `COc1ccccc1CC(=O)NCc1ccc2c(c1)OCO2`, “inactive”.

With `CCOC(=O)c1[nH]c2ccc(C)cc2c1NC(=O)CN1CCCCC1`, the inhibition entry was “inactive”. The value for `Cc1nnc(NC(=O)C2CCCO2)s1` (centres undefined) was “inactive”. As to `Cc1c(C)c2ccc(OC3CCCCC3=O)cc2oc1=O` (centres undefined), the inhibition result is “inactive”. The value for `CCOC(=O)c1ccccc1NC(=O)c1ccc2c(=O)n3c(nc2c1)CCCCC3` was “inactive”; that for `Cc1cc(C)n(-c2nc3ccccc3c(=O)n2OCCOc2ccccc2)n1` was “inactive”.

As to `CCC1CCCCN1S(=O)(=O)c1ccc(C(=O)Nc2nnc(-c3ccccc3Cl)o2)cc1` (centres undefined), the inhibition result was “inactive”. The value for `CCOc1ccc2[nH]c(=O)c(C(c3nnnn3CC3CCCO3)N3CCc4ccccc4C3)cc2c1` (centres undefined) was “inactive”; that for `Cc1cc2oc(=O)cc(CN3CCCCC3)c2cc1C(C)C` was “inactive”; that for `O=S1(=O)C=C(Sc2nnc(-c3ccccc3)o2)c2ccccc21` was “inactive”. Regarding `COc1ccccc1Nc1nc(N)nc(CN2CCN(c3ccccc3F)CC2)n1`, the inhibition entry is “inactive”. Under `Cn1c(=O)cc(OCCCC(=O)N2CCCCC2)c2ccccc21` stands 101% (active). Under `O=C(CN(Cc1ccc(F)cc1)C(=O)Cn1nnc2ccccc21)NCC1CCCO1` (centres undefined) stands “inactive”; under `CC(=O)Oc1ccc(CCC(C)OC(C)=O)cc1` (centres undefined), “inactive”. Under `COc1ccc(N2CCN(c3ncnc4c3cnn4-c3ccc(C)cc3C)CC2)cc1` stands “inactive”; under `COc1ccc(C2CC(c3ccc(Cl)cc3Cl)n3nc(N)nc3N2)cc1` (centres undefined), “inactive”; under `O=C(COC(=O)c1ccco1)NCc1cccs1`, “inactive”.

For the compound `Cc1cccc(NC(=O)c2cc(NC(=O)c3ccco3)ccc2N2CCCCC2)c1`, the inhibition entry was “inactive”.

As for `Cc1ccc2nc(NC(=O)Cn3cc4c(n3)CCCCC4)sc2c1`, the inhibition entry was “inactive”. With `CCN(CC)C(=O)c1ccc(O)c(OC)c1`, the inhibition entry is “inactive”. For the compound `COC(=O)c1[nH]c2ccccc2c1NC(=O)CN1CCC(C(N)=O)(N2CCCCC2)CC1`, the inhibition entry is “inactive”. Under `CS(=O)(=O)N1CCCC(C(=O)NCc2ccccc2Cl)C1` (centres undefined) stands “inactive”; under `COc1ccc(CN2C(=O)[C@@H]3C(c4ccc(F)cc4)=NO[C@@H]3C2=O)cc1`, “inactive”; under `CCCCn1nnnc1SCC(=O)N1CCN(C(=O)c2ccco2)CC1`, “inactive”. Under `COc1ccccc1NC(=O)N1CCN(c2cccc(C(F)(F)F)c2)CC1` stands “inactive”; under `CCc1nc(C)c(C#N)c2cc(OC)c(OC)cc12`, “inactive”; under `CC(=O)N1CCN(S(=O)(=O)c2cccc(C(=O)Nc3ccc4c(c3)CCC4)c2)CC1`, “inactive”. As to `O=C(CN(c1ccc(F)cc1)S(=O)(=O)c1ccc2c(c1)OCCO2)Nc1ccc2c(c1)OCO2`, the inhibition result is “inactive”.

Take `CCOC(=O)c1sc(Nc2nc3c(OC)cccc3s2)nc1C`: the inhibition is 73.7% (active). The value for `OC1(c2cccc(C(F)(F)F)c2)CCNCC1` was “inactive”. On to `CCC(C)(C(=O)NC1CCCCC1)N(Cc1ccco1)C(=O)c1cnccn1` (centres undefined), for which the inhibition result was “inactive”. On to `CCOc1cc(-c2nc3ccccn3c2NCC2CCCO2)ccc1O` (centres undefined), for which the inhibition result was “inactive”.

On to `CC(=O)Nc1nc(C)c(-c2csc(Nc3ccc(O)cc3)n2)s1`, for which the inhibition entry was “inactive”.

Turning to `COc1ccc(C2=Nn3c(nnc3-c3ccccc3)SC2)cc1OC`, the inhibition entry is “inactive”. Under `Cc1ccc(S(=O)(=O)N2CCCC2C(=O)n2nc(C)cc2C)cc1` (centres undefined) stands “inactive”; under `COc1cccc(-c2nc(CS(=O)(=O)CC(=O)N3CCN(c4ccccn4)CC3)c(C)o2)c1`, “inactive”; under `CC1=CCC2C(=O)N(c3nc(C)cc(C)n3)C(=O)C2C1` (centres undefined), “inactive”. Under `CC(C)n1c(=NC(=O)c2ccco2)c(C#N)cc2c(=O)n3ccccc3cc21` stands 78.8% (active); under `Clc1ccc(Cl)c(-c2nn3c(Cn4cnc5ccccc54)nnc3s2)c1`, “inactive”. The value for `CSc1ncc(Cl)c(C(=O)Nc2ccc(S(=O)(=O)N3CCOCC3)cc2)n1` was “inactive”; that for `O=C(COc1ccccc1Cl)NCc1ccco1` was “inactive”.

For the compound `COc1ccc(N(CC(=O)Nc2cc(C)ccc2C)S(=O)(=O)c2c(C)nn(C)c2C)cc1`, the inhibition entry is “inactive”.

Consider `CCOc1ccccc1N1CCN(c2nc3ccccc3nc2C(C#N)C(=O)OC)CC1` (centres undefined), for which the inhibition entry is “inactive”.

Regarding `Cc1cc(NC(=O)c2cc(-c3ccco3)on2)n(-c2ccccc2)n1`, the inhibition entry was “inactive”. The value for `COc1ccc(S(=O)(=O)N2CN(Cc3ccco3)c3nc4ccccc4nc32)cc1` was “inactive”.

Turning to `CCN(CC(=O)Nc1ccc2c(c1)CCC2)Cc1nc2ccccc2c(=O)[nH]1`, the inhibition entry was “inactive”.

As to `COc1cc(C2Nc3cccc4cccc(c34)N2)cc(OC)c1O`, the inhibition was 73.4% (active). Under `Cn1c(=O)[nH]c(=O)c2[nH]c(CN3CCN(C(=O)c4ccco4)CC3)nc21` stands “inactive”; under `COc1cc(C2N=C(c3ccccc3)NO2)cc(Br)c1O` (centres undefined), “inactive”; under `CCOC(=O)N1CCN(C(=O)COc2cc(=O)n(C)c3ccccc23)CC1`, “inactive”. `Cc1nnc(SCC(=O)N2c3ccccc3CC2C)s1` (centres undefined): the inhibition result was “inactive”. The value for `Cc1ccccc1Nc1nc(N)nc(CSCc2c(C)noc2C)n1` was “inactive”; that for `Clc1ccc(C2=Nn3c(nnc3-c3n[nH]c4c3CCC4)SC2)cc1Cl` was 106% (active); that for `COc1cccc(OCCn2ccnc2)c1` was “inactive”. Under `CCOC(=O)c1ccc(NC(=O)CSCc2ccco2)cc1` stands “inactive”; under `Cc1[nH]n(C(N)=S)c(=O)c1C(c1ccccc1)C(C#N)C#N` (centres undefined), “inactive”.

Take `O=C(O)c1[nH]c2ccc(Cl)cc2c1CC(=O)N1CCN(C(=O)c2ccco2)CC1`: the inhibition entry was “inactive”.

Turning to `O=C(Cn1cnc2ccccc2c1=O)NCCC(=O)N1CCN(c2ccccc2)CC1`, the inhibition entry is “inactive”. The value for `O=C(Cn1nc(-c2ccc(Cl)cc2)ccc1=O)NCCCN1CCN(Cc2ccccc2)CC1` was “inactive”; that for `CCC(C)NC(=O)CC1Oc2ccc(C)cc2NC1=O` (centres undefined) was “inactive”. Regarding `Clc1cccc(-c2nnc3sc(-c4ccccc4)nn23)c1`, the inhibition result is “inactive”. Consider `O=S(=O)(Nc1ccccn1)c1ccc(Oc2ccccc2)cc1`, for which the inhibition result is “inactive”. The value for `Nc1nc(SCc2ccc(Cl)cc2Cl)n[nH]1` was “inactive”; that for `Cc1ccc(-n2c(=O)[nH]c3c(C(N)=O)nc(CC(C)C)nc32)cc1` was “inactive”.

As for `Cc1ccc(C)c2[nH]c(=O)c(CCNC(=O)c3ccc(S(=O)(=O)N(C)C)cc3)cc12`, the inhibition result was “inactive”.

As for `CCN1CCN(Cc2ccc(NC(=O)Nc3ccc(SC)cc3)cc2)CC1`, the inhibition entry is “inactive”. As for `O=S1(=O)C=C(Sc2nc3ccccc3s2)c2ccccc21`, the inhibition was 110% (inactive). As for `COC(=O)c1[nH]c2cc(OC)ccc2c1NC(=O)CCN1CCCCC1`, the inhibition result is “inactive”. Under `Cn1cccc1Cc1nnc(SCC(=O)N2CCOCC2)n1-c1ccc(F)cc1` stands “inactive”; under `COC(=O)C1=C(C)NC(=O)C1(NC(=O)c1cccnc1)C(F)(F)F` (centres undefined), “inactive”. For `O=C(c1ccco1)N1CCN(c2c(-c3ccccc3)c3cc(Cl)ccc3[nH]c2=O)CC1`, the inhibition was 86.3% (active). In the case of `CCOc1cccc(Oc2ccc(C(F)(F)F)cn2)c1`, the inhibition result is “inactive”.
